JMJD2A Tudor: inhibitors of human JMJD2A Tudor domain. AlphaScreen JMJD2A-Tudor / H3K4me3 peptide binding. Potency, µM (series often up to 114 µM), without a hit: at the top dose activity change, negative = inhibition, usual class: inhibitors. 4.4% of 390,000 active; further: on the % scale 0 is the no-effect control and ±100 the full control effect; nearly all actives have a fitted effect of over 50% in size
Sfp PPTase inh: Sfp phosphopantetheinyl transferase inhibition; Q9F4F7; Biochemical Sfp PPTase activity, qHTS; Potency, µM, without a hit: largest response in the series, negative = inhibition, actives largely listed as inhibitors; 3.5% of 310,000 active; AID 1490;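 further: the enzyme is Sfp with the accession as filed and its product quenches rhodamine fluorescence; 0% = enzyme reaction without inhibitor and -100% = no enzyme wells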
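Fluorescence-quenching assay with 15 nM Sfp, 5 uM rhodamine-CoA and 12.5 uM BHQ-2-labelled ybbR peptide in pH 7.6 Hepes/MgCl2 buffer. Enzyme was pre-incubated with compound for 15 min at room temperature. Rate was taken from the 30-min fluorescence change (525/598 nm).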
G9a inh: G9a (human) methyltransferase inhibition. Q96KQ7. G9a H3K9 monomethylation, AlphaScreen, 2 h. AID 504332. Potency, µM (doses to about 102 µM), without a hit: top-dose activity, negative = inhibition, most hits filed as inhibitors. 8.8% of 350,000 active; further: on the % scale 0 is the no-effect control and ±100 the full control effect; nearly all actives have a fitted effect of over 75% in size
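Chemiluminescent proximity detection of H3K9 monomethylation, read after 10 min bead incubation in the dark. Reaction: 20 nM G9a, 500 nM biotin-H3K9 peptide, 20 uM SAM cofactor, 2 h, room temperature, following 15 min enzyme-compound preincubation.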
HP1b chromo inh: HP1-beta chromodomain-methylated histone interaction inhibition. P83916. AlphaScreen HP1-beta / biotin-H3K9me3 peptide binding. Potency, µM (series often up to 114 µM), without a hit: at the highest dose activity change, negative = inhibition, usual class: inhibitors. 0.56% of 390,000 active; further: nearly all actives have a fitted effect of over 70% in size
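Compound inhibition of the preformed complex between 50 nM HP1-beta and 50 nM biotinylated H3K9me3 peptide was read by AlphaScreen. Buffer was PBS pH 7.4 with 0.01% Tween-20. Incubations ran 30 min at room temperature, with 10 ug/mL donor/acceptor beads.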
BAZ2B block: BAZ2B (human) inhibition; Q9UIF8; AlphaScreen BAZ2B-H3K14Ac peptide displacement; Potency, µM (titrated, usually from 114 µM), without a hit: at the top dose activity change, negative = inhibition, usual class: inhibitors; 4.4% of 360,000 active; further: on the % scale 0 is the no-effect control and ±100 the full control effect; nearly all actives have a fitted effect of over 60% in size
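Protein-peptide AlphaScreen: BAZ2B 50 nM, b-H3K14Ac 50 nM, 1x PBS pH 7.4 + 0.01% Tween-20. Preincubation 30 min RT; cpd 30 min RT (top 110 uM); beads 20 min RT, light-protected.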
* marks the source's active call; other numbers are inactive results; ? = inconclusive; . = not tested or not shown; [ ] = dose if it differs, or a comment. Rows were chosen to be rich in hits. Some 12% of all compounds tested hit in one or more screens of this group. The call rests on the fitted dose curve; in most records, active means well fitted curve in the direction sought with a large enough effect; inconclusive means small, poorly fitted or top-dose-only effect, or another doubt; inactive means no such curve, though single readings can be large; an effect the other way counts as inactive or inconclusive. Potency means the concentration at half of the fitted maximal effect.

SMILES | JMJD2A Tudor | Sfp PPTase inh | G9a inh | HP1b chromo inh | BAZ2B block
COc1ccccc1CNCc1cccc(Oc2ccccc2)c1 | 39.8µM* | -13.1% | 8.91µM* | -8.7% | 25.1µM*
Cc1ccc(C(C)(O)CS(=O)(=O)Cc2ccccc2Cl)cc1 (stereo unspecified) | -1.8% | -18.4% | 44.7µM* | 56.4% | 4.9%
Cc1cc(N2C(=O)C(O)=C(C(=O)c3cc4ccccc4o3)C2c2ccc([N+](=O)[O-])cc2)no1 (stereo unspecified) | -27.7% | 18.0% | 44.7µM* | 5.5% | ?
CC(=O)c1ccc(N2C(=O)C3C(C2=O)C(C(=O)c2ccc(Cl)cc2)N2CCCC32)cc1 (stereo unspecified) | -18.5%[11.4 µM] | 22.4µM* | ? | -16.1% | ?
Cc1ccccc1N1CC(O)(c2ccccc2)[N+]2=C1SCC2 (stereo unspecified) | -11.3% | -20.4% | 31.6µM* | 59.4% | 5.0%
COc1cc(OC)c2c(C)cc(=O)oc2c1C(CCN1CCCC(C)C1)c1ccc(N(C)C)cc1 (stereo unspecified) | 28.2µM* | -16.8% | . | ? | .
Cc1oc(C(C)(C)C)cc1C(=O)N1CCCC1C(=O)O (stereo unspecified) | 100µM* | 25.1% | -4.6%[59 µM] | 7.1% | -3.2%
O=C(NCc1cccc(Cl)c1)c1oc(=O)c2ccccc2c1-c1ccccc1 | -12.8% | . | -1.2%[59 µM] | 17.8% | -6.3%
CCOc1ncccc1C(=O)OCC(=O)c1ccc[nH]1 | -7.6%[57.1 µM] | 11.4% | 14.0% | 49.0% | -1.6%
CC(=O)c1ccc(NC(=O)c2ccc(CN3C(=O)CCn4nc(C)cc43)cc2)cc1 | -15.5% | . | -26.0%[59 µM] | 13.0% | -14.7%
O=C(CSc1nnc(CNC(=O)c2c(F)cccc2Cl)o1)Nc1cccc(F)c1 | -5.1% | . | -27.1%[59 µM] | 42.7% | 1.4%
O=C(Nc1ccc(Cl)cc1)N1CCc2ccccc2C1 | 18.1% | 79.4µM* | ? | 45.1% | ?
O=[N+]([O-])c1ccc(C(=S)N2CCC(Cc3ccccc3)CC2)cc1 | ? | 21.3% | ? | ? | ?
c1ccc(-c2cnc(CSc3ncnc4sccc34)o2)cc1 | -1.4% | 50.1µM* | 14.1µM* | 88.9% | 5.3%
Cc1cc(C)c2c(n1)sc1c(N3CCN(CCO)CC3)ncnc12 | -30.4% | 14.6% | 1.1%[12.7 µM] | -1.3% | 3.1%
Nc1c2c(nc3ccc(Br)cc13)N(Cc1ccccc1)CC2 | ? | ? | ? | 3.6% | -11.3%
S=C1NCC(c2ccccc2)S1 (stereo unspecified) | -4.8% | . | . | 80.3% | .
CCOc1ccc(C(=O)NCCn2cc(SCC(=O)Nc3cc(C)on3)c3ccccc32)cc1 | -19.2% | ? | -7.0%[59 µM] | 18.7% | 79.4µM*
Cc1ccc(NC(=O)COC(=O)Cc2cccs2)cc1S(=O)(=O)N1CCOCC1 | -10.3% | 16.0% | -4.3%[12.7 µM] | 11.6% | -4.5%
O=C(N/N=C/c1ccoc1)c1ccccc1O | -18.8% | -0.7% | -5.4% | 3.1% | ?
COc1ccc(-c2nc3cnc(N(C)C)nc3n(C[C@H]3CCCO3)c2=O)cc1 | . | 24.1% | 7.8%[0.501 µM] | . | .
Cc1ccc(C)n1NC(=O)c1ccco1 | -14.7% | 15.7% | 39.8µM* | 15.7% | -0.8%
O=C(c1cccc(-n2cccc2)c1)N1CCN(S(=O)(=O)c2ccccc2)CC1 | 5.62µM* | . | 5.0%[2.33 µM] | 12.6µM* | 8.91µM*
COC(=O)c1ccc(COc2ccc(/C=N/Nc3nc(C)cc(=O)[nH]3)cc2)cc1 | -22.7% | 2.4% | -0.7%[59 µM] | 70.4% | -6.9%
CCOC(=O)CN1C(=O)CC(c2ccc([N+](=O)[O-])cc2)C1=O (stereo unspecified) | -3.3% | 6.0% | 44.7µM* | 28.5% | -2.2%
SMILES | JMJD2A Tudor | Sfp PPTase inh | G9a inh | HP1b chromo inh | BAZ2B block
Cc1cc(NC(=O)CS(=O)(=O)c2cn(Cc3cccc(F)c3)c3ccccc23)no1 | -28.8% | -9.8% | 14.1µM* | 5.1% | -34.8%
CCc1cccc(C)c1NC(=O)C1CCN(S(=O)(=O)c2cc(Br)cc3c2N(C(C)=O)CC3)CC1 | 1.4% | . | -2.5%[59 µM] | 33.5% | -6.9%
Cc1ccc(C)c(CN2C(=O)CSc3ccc(C(=O)NCCc4ccc(Cl)cc4)cc32)c1 | ? | . | 1.9%[59 µM] | 3.2% | -0.6%
C=CCn1c(=O)c2c(nc(-c3ccc(S(=O)(=O)O)cc3)n2C)n(C)c1=O | ? | 6.0% | 11.9µM* | 19.8% | .
COc1cccc(C(=O)NCCS(=O)(=O)NCc2ccccn2)c1 | 2.51µM* | . | ? | -2.5% | -2.6%
O=C(NC(=S)Nc1ccccc1O)c1ccc(-c2ccc(Cl)cc2)o1 | 21.2%[11.4 µM] | 16.3% | 3.3%[2.33 µM] | 85.5% | -5.3%
COc1ccc(C(=O)N/C(=C\c2cc(OC)c(OC)cc2[N+](=O)[O-])C(=O)NCCO)cc1 | 0.3% | 70.8µM* | . | 32.9% | -7.1%
Cc1ccccc1/C=C/c1cc[n+](C)cc1 | ? | -16.7% | -36.9% | 14.5% | -6.2%
COc1cc(NC(=O)CC(C)S(=O)(=O)c2cc3c4c(c2)CCN4C(=O)CC3)cc(OC)c1 (stereo unspecified) | -1.9% | . | -39.2%[59 µM] | 21.5% | 1.7%
CCc1c(C)[nH]n(-c2ccc(Oc3ccccc3)c(S(=O)(=O)O)c2)c1=O | 56.2µM* | -6.2% | ? | 4.1% | .
CCCCC/C=C\C\C=C/C=C/C=C/[C@@H](SC[C@H](N)C(=O)NCC(=O)O)[C@@H](O)CCCC(=O)O | . | 2.7% | 27.9%[59 µM] | . | .
CCOc1ccc2noc3c2c1C(=O)c1ccccc1-3 | 2.9% | ? | ? | 67.3% | -11.4%
CCOP(=O)(O)c1ccccc1OCCCCCOc1ccccc1P(=O)(O)OCC | -15.7% | 4.5% | -4.6%[59 µM] | 27.6% | 1.8%
CCCn1nnnc1NC(=O)c1cccs1 | ? | -26.0% | 35.5µM* | ? | ?
N#CC(c1ccccn1)c1ncc(C(F)(F)F)cc1Cl (stereo unspecified) | -11.2% | 0.7% | 26.6%[12.7 µM] | 32.5% | -23.5%
Cc1cc(OCC(=O)OCC(=O)NCc2cccs2)ccc1Cl | -19.2% | . | . | 23.2% | .
CCn1c(C)nc2cc(C(=O)NNC(=O)[C@@H](NC(=O)c3cc(OC)cc(OC)c3)C(C)C)ccc21 | -8.2% | . | . | 33.4% | .
CCCCn1nc(C(=O)Oc2ccc3c(C)cc(=O)oc3c2)c2ccccc2c1=O | -12.8% | 2.8% | 2.82µM* | 44.7% | -1.0%
CC(=O)c1ccc(NC(=O)c2sc(-n3nc(C)c(CCC(C)C)c3C)nc2C)cc1 | -19.2% | . | -3.7%[59 µM] | 44.2% | -4.1%
CCn1c2ccccc2c2cc(NC(=O)CNCC3CCCO3)ccc21 (stereo unspecified) | -27.1%[11.4 µM] | -32.3% | 12.6µM* | ? | 50.1µM*

High-throughput results from PubChem BioAssay.
